# About 2,000 (36%) of roughly 5,500 compounds were called active. Not shown: some 18% with an inconclusive outcome. This is one part of the list. A number with no mark means an inactive call. Rule as the data show it: active = normalized growth mostly below about 0.91 (no sharp cut-off); inconclusive = no clear call, values can overlap the other calls; inactive = mostly above about 0.92.
# Test: chemical genetic growth profiling, strain panel (AID 1159580);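 also: tested at 20 µM; growth read once vehicle control cultures reached saturation at 30 °C; 1 = growth at the plate median or of vehicle wells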
# Settings: growth OD
smiles,measurement,setting,value
N[C@H](Cc1cc(I)c(Oc2ccc(O)c(I)c2)c(I)c1)C(=O)O,normalized growth,"S. cerevisiae deletion strains, locus YJR075W, strain HOC1, stronger effect = lower value",1
same,normalized growth,"S. cerevisiae deletion strains, locus YKL009W, strain mrt4, stronger effect = lower value",1.03
same,normalized growth,"S. cerevisiae deletion strains, locus YKL068W, stronger effect = lower value",0.998
same,normalized growth,"S. cerevisiae deletion strains, locus YKL085W, strain MDH1 (second series), stronger effect = lower value",0.991
same,normalized growth,"S. cerevisiae deletion strains, locus YKL085W, strain MDH1, stronger effect = lower value",0.991
same,normalized growth,"S. cerevisiae deletion strains, locus YKL160W, strain elf1, stronger effect = lower value",0.965
same,normalized growth,"S. cerevisiae deletion strains, locus YKL190W, strain CNB1, stronger effect = lower value",1.01
same,normalized growth,"S. cerevisiae deletion strains, locus YKR001C, strain vps1, stronger effect = lower value",0.862 (active)
same,normalized growth,"S. cerevisiae deletion strains, locus YKR026C, strain gcn3, stronger effect = lower value",0.999
same,normalized growth,"S. cerevisiae deletion strains, locus YKR091W, strain srl3, stronger effect = lower value",0.998
same,normalized growth,"S. cerevisiae deletion strains, locus YLL001W, strain dnm1, stronger effect = lower value",0.989
same,normalized growth,"S. cerevisiae deletion strains, locus YLL026W, stronger effect = lower value",1
same,normalized growth,"S. cerevisiae deletion strains, locus YLL041C, strain sdh2, stronger effect = lower value",1
same,normalized growth,"S. cerevisiae deletion strains, locus YLR027C, strain aat2, stronger effect = lower value",0.968
same,normalized growth,"S. cerevisiae deletion strains, locus YLR039C, strain RIC1, stronger effect = lower value",0.964
same,normalized growth,"S. cerevisiae deletion strains, locus YLR058C, strain SHM2, stronger effect = lower value",1.01
same,normalized growth,"S. cerevisiae deletion strains, locus YLR102C, strain apc9, stronger effect = lower value",0.996
same,normalized growth,"S. cerevisiae deletion strains, locus YLR113W, strain HOG1, stronger effect = lower value",1.04
same,normalized growth,"S. cerevisiae deletion strains, locus YLR221C, strain rsa3, stronger effect = lower value",0.945
same,normalized growth,"S. cerevisiae deletion strains, locus YLR258W, strain gsy2, stronger effect = lower value",0.969
same,normalized growth,"S. cerevisiae deletion strains, locus YLR262C, strain YPT6 (second series), stronger effect = lower value",0.938
same,normalized growth,"S. cerevisiae deletion strains, locus YLR262C, strain YPT6, stronger effect = lower value",0.953
same,normalized growth,"S. cerevisiae deletion strains, locus YLR268W, strain sec22, stronger effect = lower value",0.909
same,normalized growth,"S. cerevisiae deletion strains, locus YLR320W, strain mms22, stronger effect = lower value",0.941
same,normalized growth,"S. cerevisiae deletion strains, locus YLR330W, strain CHS5, stronger effect = lower value",1.04
same,normalized growth,"S. cerevisiae deletion strains, locus YLR342W, strain FKS1 (second series), stronger effect = lower value",0.95
same,normalized growth,"S. cerevisiae deletion strains, locus YLR342W, strain FKS1, stronger effect = lower value",0.994
same,normalized growth,"S. cerevisiae deletion strains, locus YLR357W, strain rsc2, stronger effect = lower value",1
same,normalized growth,"S. cerevisiae deletion strains, locus YLR370C, strain arc18, stronger effect = lower value",0.999
same,normalized growth,"S. cerevisiae deletion strains, locus YLR371W, strain rom2, stronger effect = lower value",0.989
same,normalized growth,"S. cerevisiae deletion strains, locus YLR384C, strain iki3, stronger effect = lower value",0.993
same,normalized growth,"S. cerevisiae deletion strains, locus YLR418C, strain cdc73, stronger effect = lower value",0.77 (active)
same,normalized growth,"S. cerevisiae deletion strains, locus YML016C, strain PPZ1, stronger effect = lower value",0.997
same,normalized growth,"S. cerevisiae deletion strains, locus YML032C, strain rad52, stronger effect = lower value",0.989
same,normalized growth,"S. cerevisiae deletion strains, locus YML120C, strain ndi1, stronger effect = lower value",0.998
same,normalized growth,"S. cerevisiae deletion strains, locus YML124C, strain tub3, stronger effect = lower value",0.997
same,normalized growth,"S. cerevisiae deletion strains, locus YMR058W, strain fet3, stronger effect = lower value",0.988
same,normalized growth,"S. cerevisiae deletion strains, locus YMR078C, strain ctf18, stronger effect = lower value",1.01
same,normalized growth,"S. cerevisiae deletion strains, locus YMR125W, strain sto1, stronger effect = lower value",0.989
same,normalized growth,"S. cerevisiae deletion strains, locus YMR129W, stronger effect = lower value",0.999
same,normalized growth,"S. cerevisiae deletion strains, locus YMR205C, strain PFK2, stronger effect = lower value",0.88
same,normalized growth,"S. cerevisiae deletion strains, locus YMR223W, strain ubp8, stronger effect = lower value",0.934
same,normalized growth,"S. cerevisiae deletion strains, locus YMR231W, strain pep5, stronger effect = lower value",0.999
same,normalized growth,"S. cerevisiae deletion strains, locus YMR263W, strain SAP30, stronger effect = lower value",1
same,normalized growth,"S. cerevisiae deletion strains, locus YMR307W, strain GAS1, stronger effect = lower value",0.956
same,normalized growth,"S. cerevisiae deletion strains, locus YNL067W, strain RPL9B, stronger effect = lower value",1.01
same,normalized growth,"S. cerevisiae deletion strains, locus YNL071W, strain lat1, stronger effect = lower value",0.627 (active)
same,normalized growth,"S. cerevisiae deletion strains, locus YNL128W, strain TEP1, stronger effect = lower value",1.01
same,normalized growth,"S. cerevisiae deletion strains, locus YNL153C, strain GIM3, stronger effect = lower value",0.998
same,normalized growth,"S. cerevisiae deletion strains, locus YNL183C, strain NPR1, stronger effect = lower value",0.977
same,normalized growth,"S. cerevisiae deletion strains, locus YNL209W, strain ssb2, stronger effect = lower value",1
same,normalized growth,"S. cerevisiae deletion strains, locus YNL233W, strain BNI4, stronger effect = lower value",0.961
same,normalized growth,"S. cerevisiae deletion strains, locus YNL248C, strain rpa49, stronger effect = lower value",0.986
same,normalized growth,"S. cerevisiae deletion strains, locus YNL250W, strain rad50, stronger effect = lower value",0.988
same,normalized growth,"S. cerevisiae deletion strains, locus YNL271C, strain bni1, stronger effect = lower value",0.989
same,normalized growth,"S. cerevisiae deletion strains, locus YNL298W, strain CLA4, stronger effect = lower value",1
same,normalized growth,"S. cerevisiae deletion strains, locus YNL307C, strain MCK1, stronger effect = lower value",0.613 (active)
same,normalized growth,"S. cerevisiae deletion strains, locus YNL322C, strain KRE1 (second series), stronger effect = lower value",1.02
same,normalized growth,"S. cerevisiae deletion strains, locus YNL322C, strain KRE1, stronger effect = lower value",1.01
same,normalized growth,"S. cerevisiae deletion strains, locus YNR049C, strain mso1, stronger effect = lower value",0.998
same,normalized growth,"S. cerevisiae deletion strains, locus YNR052C, strain pop2, stronger effect = lower value",0.999
same,normalized growth,"S. cerevisiae deletion strains, locus YOL006C, strain TOP1, stronger effect = lower value",0.942
same,normalized growth,"S. cerevisiae deletion strains, locus YOL012C, strain htz1",0.841
same,normalized growth,"S. cerevisiae deletion strains, locus YOL147C, strain pex11, stronger effect = lower value",1
same,normalized growth,"S. cerevisiae deletion strains, locus YOR001W, strain rrp6, stronger effect = lower value",1.01
same,normalized growth,"S. cerevisiae deletion strains, locus YOR061W, strain CKA2, stronger effect = lower value",0.994
same,normalized growth,"S. cerevisiae deletion strains, locus YOR069W, strain VPS5, stronger effect = lower value",1
same,normalized growth,"S. cerevisiae deletion strains, locus YOR070C, strain gyp1, stronger effect = lower value",0.992
same,normalized growth,"S. cerevisiae deletion strains, locus YOR080W, strain dia2, stronger effect = lower value",0.987
same,normalized growth,"S. cerevisiae deletion strains, locus YOR083W, strain WHI5, stronger effect = lower value",0.965
same,normalized growth,"S. cerevisiae deletion strains, locus YOR106W, strain vam3, stronger effect = lower value",0.935
same,normalized growth,"S. cerevisiae deletion strains, locus YOR136W, strain idh2, stronger effect = lower value",0.97
same,normalized growth,"S. cerevisiae deletion strains, locus YOR144C, strain elg1, stronger effect = lower value",0.994
same,normalized growth,"S. cerevisiae deletion strains, locus YOR184W, strain ser1, stronger effect = lower value",0.889
same,normalized growth,"S. cerevisiae deletion strains, locus YOR231W, strain MKK1, stronger effect = lower value",1.03
same,normalized growth,"S. cerevisiae deletion strains, locus YOR265W, strain rbl2, stronger effect = lower value",0.993
same,normalized growth,"S. cerevisiae deletion strains, locus YOR270C, strain vph1, stronger effect = lower value",0.953
same,normalized growth,"S. cerevisiae deletion strains, locus YOR290C, strain snf2, stronger effect = lower value",0.983
same,normalized growth,"S. cerevisiae deletion strains, locus YOR316C, strain cot1, stronger effect = lower value",1
same,normalized growth,"S. cerevisiae deletion strains, locus YPL051W, strain arl3, stronger effect = lower value",0.95
same,normalized growth,"S. cerevisiae deletion strains, locus YPL055C, strain LGE1, stronger effect = lower value",1
same,normalized growth,"S. cerevisiae deletion strains, locus YPL078C, strain atp4, stronger effect = lower value",0.968
same,normalized growth,"S. cerevisiae deletion strains, locus YPL106C, strain sse1, stronger effect = lower value",0.96
same,normalized growth,"S. cerevisiae deletion strains, locus YPL240C, strain hsp82, stronger effect = lower value",0.982
same,normalized growth,"S. cerevisiae deletion strains, locus YPL241C, strain CIN2, stronger effect = lower value",1.01
same,normalized growth,"S. cerevisiae deletion strains, locus YPL256C, strain CLN2, stronger effect = lower value",1.05
same,normalized growth,"S. cerevisiae deletion strains, locus YPR119W, strain clb2, stronger effect = lower value",0.998
same,normalized growth,"S. cerevisiae deletion strains, locus YPR141C, strain kar3, stronger effect = lower value",1.01
same,normalized growth,"S. cerevisiae deletion strains, locus YPR163C, strain tif3, stronger effect = lower value",0.909 (active)
same,normalized growth,"S. cerevisiae deletion strains, locus YPR167C, strain met16, stronger effect = lower value",1.01
same,normalized growth,"S. cerevisiae deletion strains, strain wtn01, stronger effect = lower value",0.955
same,normalized growth,"S. cerevisiae strains, strain wild type, stronger effect = lower value",1

# Reference: PubChem BioAssay AID1159580 (chemical genetic matrix, 2015)
